The source of these data is PubChem BioAssay AID686979 (National Center for Advancing Translational Sciences (NCATS), 2013).

In all, about 420,000 compounds went through this assay and about 50,000 (12%) were called active. Where a call stands in place of a potency, no number is given. Not shown: some 26% with an inconclusive outcome. The call rests on the fitted dose curve; in most records, active means well fitted inhibition curve with a large enough effect; inconclusive means small, poorly fitted or top-dose-only effect; inactive means flat fitted curve, though single readings scatter. Many of the other results were omitted from the sample, so actives are more common in it than they were.
Potency means the concentration at half of the fitted maximal effect.

The nature of this assay: qHTS for Inhibitors of human tyrosyl-DNA phosphodiesterase 1 (TDP1): qHTS in cells in presence of CPT. Further: nearly all actives have a fitted effect of over 55% in size. As to conditions: chicken DT40 Tdp1-/-;hTDP1 cells + 20 nM CPT, ATP luminescence, 48 h; series mostly up to 46.2 µM. In a few lines: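 Chicken DT40 Tdp1-/- cells complemented with human TDP1, 400 cells/well, exposed to compounds plus 20 nM camptothecin for at least 48 h at 37 C; viability read as ATP content by CellTiter-Glo luminescence.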
For orientation: In qHTS, concentration-response curves come from the screen itself.
Turning to `COc1ccccc1N1CCN(C(=O)C(=O)N/N=C/c2ccccc2F)CC1`, the Potency entry is “inactive”.
The entry for `COc1ccc(CN2[C@@H](CC(=O)O)c3cc(F)ccc3S2(=O)=O)cc1` is “inactive”; for `CC(C)(CCl)C(=O)Nc1ccc(Sc2ccc(F)cc2)cc1` it is 5.8 µM (active).
For the compound `COc1ccc(NC(=O)CSc2nccn2Cc2ccc3c(c2)OCO3)cc1`, the Potency entry was “inactive”.
With `CC(=O)N/C(=C\c1ccccc1)C(=O)OC(C)C(=O)N(C)c1ccccc1` (stereo unspecified), the Potency entry was “inactive”.
Consider `CCc1noc(C)c1C(=O)N1CCCSC1=Nc1ccccc1OC`, for which the Potency entry is “inactive”.
Turning to `COC(=O)C1(CCSC)NC(c2ccc(OC)cc2OC)C2C(=O)N(c3cccc(C(C)=O)c3)C(=O)C21` (stereo unspecified), the Potency result is “inactive”.
As to `COc1ccc(-c2cc(C(F)(F)F)nc(SCC(=O)Nc3ccc4c(c3)OCO4)n2)cc1OC`, the Potency result was “inactive”.
As to `CCOC(=O)c1c(C)[nH]c(C)c1C(=O)COC(=O)/C=C/c1cccc([N+](=O)[O-])c1`, the Potency entry was “inactive”.
On to `CCOC(=O)N1CCN(C(=O)C2CCN(Cc3ccc(OC)cc3OC)CC2)CC1`, for which the Potency result was “inactive”.
Then `CCOC(=O)c1cnc(SCC(=O)Nc2ccccc2C(=O)OC)nc1N`, with 16.4 µM (active); and `Cc1ccc2nc(NC(=O)c3nc(SCc4ccccc4F)ncc3Cl)sc2c1`, with “inactive”; and `Cn1c(CNC(=O)C(C)(C)C)nc2ccccc21`, with “inactive”.
As to `COc1cc(OC)c(C(=O)NNC(=O)c2ccccc2-n2cccc2)cc1OC`, the Potency result was “inactive”.
The entry for `O=C(NCc1cccs1)C(=O)NCC1OCCCN1S(=O)(=O)c1ccc(F)cc1` (stereo unspecified) is “inactive”; for `COC(=O)c1ccc(CSc2nncn2N)cc1` it is “inactive”; for `CCCC1C(=O)N2C(N(C)C)=Nc3ccc(C)cc3N2C1=O` (stereo unspecified) it is “inactive”.
In the case of `NC(=O)CSc1nnc(-c2cccc(S(=O)(=O)N3CCOCC3)c2)o1`, the Potency result was “inactive”.
Then `O=S(=O)(NCC1CC1)c1ccc(F)c(Cl)c1`, with “inactive”; and `Cc1cc(OCc2ccc(C(=O)Nc3ccc(C(=O)O)cc3)o2)ccc1Cl`, with “inactive”.
Take `O=C(Nc1ccc(F)cc1)C1CCCN(S(=O)(=O)c2ccc(-n3cnnn3)cc2)C1` (stereo unspecified): the Potency result is “inactive”.
For `Cn1c(=O)c2c(nc(SCC(=O)Nc3ccc(F)cc3)n2Cc2ccccc2)n(C)c1=O`, the Potency is 4.61 µM (active).
In the case of `CCN1CCC(O)(/C=C/c2ccc(C)cc2)C(C(=O)/C=C/c2ccc(C)cc2)C1` (stereo unspecified), the Potency is 3.66 µM (active).
Take `c1ccc(CCc2ccccn2)cc1`: the Potency entry was “inactive”.
With `COC(=O)c1c(NC(=O)CCCC(=O)O)sc2c1CCCCC2`, the Potency result was “inactive”.
In the case of `COc1ccccc1NC(=O)c1cc(Cl)nnc1Cl`, the Potency entry is “inactive”.
The entry for `O=C(NNc1cc(Cl)cc(Cl)c1)c1c(F)cccc1Cl` is “inactive”; for `CSc1nc2ccccc2cc1/C=C(\C#N)c1ccc(Cl)cc1Cl` it is “inactive”; for `COc1ccccc1NC(=S)NC(=O)C(C)C` it is “inactive”.
As to `COc1cc(/C=N/O)cc(Br)c1OCc1cccc(Cl)c1`, the Potency entry is “inactive”.
The entry for `O=C(NNC(=S)Nc1ccc(F)cc1)[C@H]1C[C@@H]1c1ccccc1` is “inactive”; for `O=C(CSc1nc2ccccc2s1)Nc1ccc(C(=O)O)cc1` it is “inactive”.
As to `COc1ccc(NC(=O)N(C)C[C@H]2Oc3ccc(NC(=O)C4CC4)cc3C(=O)N([C@H](C)CO)C[C@@H]2C)cc1`, the Potency result was “inactive”.
Take `CCOC(=O)c1cnc(SCC(=O)NCc2ccco2)nc1N`: the Potency result was “inactive”.
Take `CCC(C)NC(=O)C1c2ccccc2C(=O)N1Cc1ccccc1` (stereo unspecified): the Potency result is “inactive”.
Then `CC(=C/c1ccccc1)/C=N/NC(=O)c1cc(C)oc1C`, with “inactive”; and `C#CCOCCOCCOCCNc1nc(N2CCN(C(=O)C([C@@H](C)O)n3cc([C@@H](N)CCCCN)nn3)CC2)nc(N2CCN(C(=O)[C@H](CCCCN)n3cc(CN)nn3)CC2)n1` (stereo partly specified), with “inactive”.
With `Cn1c(C(=O)Nc2cccc(C(F)(F)F)c2)cc2c(=O)n3ccccc3nc21`, the Potency was 14.6 µM (active).
For `O=C(NCCNc1ccccc1[N+](=O)[O-])c1ccccc1F`, the Potency entry is “inactive”.
For `Cc1cccc(C)c1NC(=O)N1CC(C)OC(C)C1` (stereo unspecified), the Potency result was “inactive”.
For `CC1(C)C=Cc2c(ccc(C(=O)/C=C/c3ccccc3)c2O)O1`, the Potency was 7.94 µM (active).
Then `CCn1ccnc1CN(C)C(=O)c1ccc2nc(Cc3ccc(OC)cc3)oc2c1`, with “inactive”; and `Cc1ccn2c(-c3csc(Nc4ccc(C(=O)O)cc4)n3)c(C)nc2c1`, with “inactive”.
`O=C1CSC(c2ccc(Cl)cc2)N1` (stereo unspecified): the Potency entry is “inactive”.
Consider `O=C(Cc1nc2ccccc2[nH]c1=O)c1ccc(Cl)cc1`, for which the Potency result is “inactive”.
Then `Cc1cccc(C(=O)NC(=S)N(C)C2CCCCC2)c1`, with 29.1 µM (active); and `Cc1ccc(NS(=O)(=O)c2ccc(C(=O)NCCCN3CCOCC3)cc2)cc1`, with “inactive”; and `Cc1cc(C(=O)NCCCc2ccccc2)no1`, with “inactive”.
On to `CN(C(=O)c1ccc2c(c1)N(Cc1cccc(Cl)c1)C(=O)c1ccccc1S2=O)C1CCCCC1` (stereo unspecified), for which the Potency is 18.4 µM (active).
Consider `O=C(O)CCCCCCCCc1cn(CN2C(=O)c3ccccc3C2=O)nn1`, for which the Potency entry was “inactive”.
Then `C#CCN(N(C)c1ncc(C(F)(F)F)cc1Cl)S(=O)(=O)c1ccc2ccccc2c1`, with “inactive”; and `CC(NC(=S)NC1CCCCC1)C(c1ccccc1)N1CCOCC1` (stereo unspecified), with “inactive”.
As for `C=CCNC(=S)N/N=C/c1ccc(OCc2ccccc2)cc1`, the Potency entry is “inactive”.
For `COc1ccc(/C=C/c2nnc(NC(=O)C(C)C)s2)cc1`, the Potency entry was “inactive”.
With `COc1ccc(C(C(=O)NCC2CCCO2)N(C(=O)Cn2nnc3ccccc32)c2ccc(NC(C)=O)cc2)cc1OC` (stereo unspecified), the Potency entry was “inactive”.
Turning to `CCOC(=O)C1=C(c2ccccc2)O/C(=C(/C(=O)OC)C(F)(F)F)S1`, the Potency result was “inactive”.
For `CSCC(=O)N1CCCC(C(=O)c2cc(F)ccc2F)C1` (stereo unspecified), the Potency entry is “inactive”.
Turning to `Cc1cccc(/C=N/NC(=O)CNc2cccc3ccccc23)n1`, the Potency was 18.4 µM (active).
The figure for `Cc1cc(C)n2c(NCc3ccccc3)c(CC(C)C)nc2n1` is 14.6 µM (active); for `Cc1ccc(S(=O)(=O)NCC(=O)N2CCN(c3ccccn3)CC2)cc1` it is “inactive”.
On to `COc1ccc(-c2ccc(C(=O)NC(C)C)c3occc23)c(C)c1`, for which the Potency is 14.6 µM (active).
Take `Cc1cc(C)nc(N/N=C/c2c(CO)cnc(C)c2O)n1`: the Potency entry is “inactive”.
In the case of `Cc1cn([C@H]2C[C@H](O)[C@@H](CNC(=O)[C@H](N)Cc3cccnc3)O2)c(=O)[nH]c1=O`, the Potency entry is “inactive”.
In the case of `OCCC1CN(Cc2ccc3nsnc3c2)CCN1C1CCCC1` (stereo unspecified), the Potency result was “inactive”.
The entry for `COc1ccc(C(=O)NCC[N+](C)(C)C)cc1` is “inactive”.
In the case of `O=C(c1cc(COc2cccc(C(F)(F)F)c2)on1)N1CCSCC1`, the Potency entry is “inactive”.
The figure for `CCC(c1nnnn1Cc1ccco1)N(CCc1ccccc1)Cc1cc2ccc(OC)cc2[nH]c1=O` (stereo unspecified) is 23.1 µM (active).
With `O=C(C[n+]1cc(Br)cc2ccccc21)c1ccc(F)cc1`, the Potency was 14.1 µM (active).
The entry for `O=c1ccc2cc(S(=O)(=O)NCCCc3ccccc3)ccc2[nH]1` is “inactive”; for `Cc1cc(-c2ccc(C)c(S(=O)(=O)NC(C)Cc3ccco3)c2)on1` (stereo unspecified) it is “inactive”; for `CCn1c(SC(C)C(=O)Nc2ccc(N3CCOCC3)cc2)nnc1-c1ccco1` (stereo unspecified) it is “inactive”.
On to `Cc1nc2nc(C)c(CCC(=O)N3CCN(c4ccccc4)CC3)c(C)n2n1`, for which the Potency result was “inactive”.
As to `CC(=O)c1c(C)[nH]c(C(=O)OCC(=O)Nc2c(C)n(C)n(-c3ccccc3)c2=O)c1C`, the Potency result is “inactive”.
`CC(C)CNC(=S)NNC(=O)c1nn(C)cc1Cl`: the Potency result is “inactive”.
Take `O=C(Nc1cccnc1Oc1ncnc2cc(Cl)ccc12)c1ccc(F)cc1`: the Potency result is “inactive”.
`CCc1nnc(NC(=O)/C=C/c2ccc(C)o2)s1`: the Potency result is “inactive”.
The entry for `Cc1nn2c(=O)cc(COC(=O)CNC(=O)c3ccc(F)cc3)nc2s1` is “inactive”; for `Cc1cc(C)c(C#N)c(SCC(=O)NN2CC(=O)N(c3ccccc3F)CC2=O)n1` it is “inactive”; for `COc1ccc(CCNC(=O)CCn2c(=O)oc3ccccc32)cc1OC` it is “inactive”.
Then `c1ccc(-c2ccc3c(c2)NC(C2Nc4cc(-c5ccccc5)ccc4O2)O3)cc1` (stereo unspecified), with “inactive”.
Consider `Cc1ccccc1OCCSc1nc2ccc(NC(=O)c3ccco3)cc2s1`, for which the Potency was 20.6 µM (active).
For the compound `CCN(CC(=O)Nc1ccc(NC(C)=O)cc1)C(=O)C1CC(=O)N(Cc2ccc(C)cc2)C1` (stereo unspecified), the Potency entry is “inactive”.
For `O=S(=O)(Nc1ccc(OC(F)(F)F)cc1)c1cccc2nonc12`, the Potency entry was “inactive”.
Consider `COc1ccc(C(=O)CC(=O)c2ccc(C)cc2)c(O)c1`, for which the Potency was 4.61 µM (active).
As for `COC(=O)CC1=NN(c2ccccc2)C(=O)C1`, the Potency entry is “inactive”.
Consider `CCOC(=O)c1cnc2c(C)cc(C)cc2c1Nc1ccc(N2CCOCC2)cc1`, for which the Potency was 25.9 µM (active).
As to `Cc1ccc2cccc([N+](=O)[O-])c2n1`, the Potency entry is “inactive”.
In the case of `COc1ccc(CCNC(=O)CCc2c(C)nc3c(c(C)nn3-c3ccc(C)c(C)c3)c2C)c(OC)c1OC`, the Potency entry is “inactive”.
Then `S=C(Nc1ccc2c(c1)OCO2)N1CCCC1`, with “inactive”.
Regarding `Cc1ccc(Nc2c(-c3ccc(Cl)cc3)nc3sccn23)c(C)c1`, the Potency result is “inactive”.
As to `O=C(COC(=O)c1ccc(F)c(S(=O)(=O)N2CCOCC2)c1)NCc1ccc2c(c1)OCO2`, the Potency entry is “inactive”.
For the compound `Cc1ccc(C)c(-n2c(SCC(=O)O)nc3sc4c(c3c2=O)CCCC4)c1`, the Potency result was “inactive”.
As for `CCOC(=O)C1(CCOc2ccccc2)CCN(Cc2cc(OC)cc(OC)c2)CC1`, the Potency was 25.9 µM (active).
The entry for `COc1ccccc1NC(=O)COC(=O)COc1ccccc1F` is “inactive”; for `Cc1ccc(NC(=S)NCc2ccccc2Cl)c(C)c1` it is 23.1 µM (active).
For `Clc1ccc(Cl)c(Oc2ccc(Oc3nc(Cl)ccc3Cl)cc2)n1`, the Potency entry is “inactive”.
With `COC(=O)C1(C)NC(c2ccccc2OC)C2C(=O)N(c3ccccc3)C(=O)C21` (stereo unspecified), the Potency entry was “inactive”.
Regarding `C=CCn1c(P(C)(=O)O)nc2ccccc21`, the Potency result is “inactive”.
The figure for `Oc1ccc2ccccc2c1N=Nc1nccs1` is 1.16 µM (active); for `O=C(Nc1cccc(NC(=O)c2ccc(Br)cc2)c1)c1ccccc1` it is “inactive”.
With `CN(C)Cc1c(O)ccc2occ(C(O)c3ccccc3)c12` (stereo unspecified), the Potency entry was “inactive”.
`COc1ccc(-c2noc(-c3ccc(N4CCN(c5ccccc5)CC4)c([N+](=O)[O-])c3)n2)cc1OC`: the Potency is 23.1 µM (active).
Consider `Cc1c(CN2CCC(C)CC2)c(=O)n(-c2ccccc2)n1C`, for which the Potency entry was “inactive”.
The figure for `CCCNC(=O)c1ccc2c(c1)ncn2-c1ccc(C)cc1C` is 16.4 µM (active); for `NC(=O)c1nsc(C(=O)N(CCCN2CCOCC2)C(C(=O)NC2CCCCC2)c2ccc(Cl)cc2)c1N` (stereo unspecified) it is “inactive”.
Take `CC(Oc1ccccc1)C(=O)NN1Cc2ccccc2C1=N` (stereo unspecified): the Potency entry is “inactive”.
Then `CCN(CC(=O)NC1CCS(=O)(=O)C1)c1nc(-c2cccnc2)nc2ccccc12` (stereo unspecified), with “inactive”.
The entry for `CCN(CC(=O)Nc1c(F)cccc1F)C(=O)CN1c2cccc3cccc(c23)S1(=O)=O` is “inactive”.
As to `CCCN(c1ccc(C)cc1)c1nc(=O)c2cccnc2s1`, the Potency result was “inactive”.
On to `COc1cccc(NC(=O)CN(C)C(=O)CSC(=S)N2CCCC2)c1`, for which the Potency result is “inactive”.
With `Cc1ccc(C(NC(=O)C2CCN(CCOc3ccc(Cl)cc3Cl)CC2)c2ccccn2)cc1` (stereo unspecified), the Potency was 25.9 µM (active).
